Assay results as given in PubChem BioAssay (Tox21).
Where “and” joins values, the source holds several entries; their conditions need not be identical. Identical values can stand only once. Records with an inconclusive call do not appear. Where a call stands in place of a potency, no number is given. More than one record can exist for a structure, and the calls need not agree. Calls of active or inactive are those of the source. Unless noted, calls follow the shape of the dose curve; as a rule, active = well fitted curve in the direction sought with a large enough effect in the repeat runs; inconclusive = weak or mixed curves; inactive = no such curve, though single readings can be large; an effect the other way counts as inactive or inconclusive.

Legend:
[1] = biological target: Peroxisome proliferator-activated receptor delta (Homo sapiens) (UniProt Q03181); assay: qHTS assay to identify small molecule agonists of the peroxisome proliferator-activated receptor delta (PPARd) signaling pathway (AID 743212; calls by dose curve)
Procedure, shortened: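 HEK293H PPARd-bla cells; 5 h preincubation 37 C/5% CO2; compound (DMSO) 37 C; LiveBLAzer B/G FRET substrate 2 h RT; fluorescence intensity.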

[2] = qHTS assay to identify small molecule antagonists of the peroxisome proliferator-activated receptor delta (PPARd) signaling pathway - cell viability counter screen (AID 743213); also: nearly all actives have a fitted effect of over 50% in size; also: potency is read from the fitted curve at half-maximal effect
Procedure, shortened: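 CellTiter-Glo was added to PPARd-bla HEK293H wells following 17 h compound treatment in the presence of 300 nM L165041. Luminescence was recorded after 30 min at room temperature.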

[3] = biological target: Peroxisome proliferator-activated receptor delta (Homo sapiens) (UniProt Q03181); assay: qHTS assay to identify small molecule antagonists of the peroxisome proliferator-activated receptor delta (PPARd) signaling pathway (AID 743215; active = well fitted inhibition curve with a large enough effect in the signal ratio in the repeat runs, not every such curve was filed as active; the % refers to the signal ratio;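 also: cells stimulated with agonist L165041 at 300 nM final during compound exposure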; also: potency is read from the fitted curve at half-maximal effect)
Procedure, shortened: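 PPARd-bla HEK293H cells (UAS-bla reporter) preincubated 5 h, then given compound plus 300 nM final L165041 agonist for 17 h at 37 C. Beta-lactamase activity read by LiveBLAzer B/G FRET substrate fluorescence after 2 h at room temperature.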

[4] = qHTS assay to identify small molecule agonists of the farnesoid-X-receptor (FXR) signaling pathway - cell viability counter screen (AID 743218); also: nearly all actives have a fitted effect of over 45% in size; also: potency is read from the fitted curve at half-maximal effect
Procedure, shortened: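 FXR-UAS-bla HEK 293T cells exposed to compounds for 16 h at 37C. Cytotoxicity read in the same wells by CellTiter-Glo luminescence after 30 min at room temperature, following the beta-lactamase FRET read.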

[5] = biological target: Vitamin D3 receptor (Homo sapiens) (UniProt P11473); assay: qHTS assay to identify small molecule agonists of the vitamin D receptor (VDR) signaling pathway (AID 743222; calls by dose curve)
Procedure, shortened: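 VDR-bla cells plated 4 h at 37 C, then exposed to compounds for 16 h at 37 C. Beta-lactamase reporter activity measured by fluorescence after 2 h room-temperature loading with LiveBLAzer B/G FRET substrate.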

[6] = biological target: Vitamin D3 receptor (Homo sapiens) (UniProt P11473); assay: qHTS assay to identify small molecule antagonists of the vitamin D receptor (VDR) signaling pathway (AID 743223; active = well fitted inhibition curve with a large enough effect in the signal ratio in the repeat runs, not every such curve was filed as active; the % refers to the signal ratio)
Procedure, shortened: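 After VDR-bla cells are plated and left 4 h at 37C, DMSO-dissolved compounds and 3 nM (final) calcitriol agonist are added. Incubation continues 16 h at 37C; FRET beta-lactamase substrate then develops 2 h at room temperature.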

[7] = qHTS assay to identify small molecule agonists of the vitamin D receptor (VDR) signaling pathway - cell viability counter screen (AID 743224); also: nearly all actives have a fitted effect of over 50% in size; also: potency is read from the fitted curve at half-maximal effect
Procedure, shortened: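 VDR-bla cells, 4 h after plating, exposed to compounds for 16 h at 37C; viability then read in the same wells as CellTiter-Glo luminescence after 30 min at room temperature, following the bla FRET read.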

[8] = qHTS assay to identify small molecule antagonists of the vitamin D receptor (VDR) signaling pathway - cell viability counter screen (AID 743225); also: nearly all actives have a fitted effect of over 50% in size; also: potency is read from the fitted curve at half-maximal effect
Procedure, shortened: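 Cytotoxicity toward the VDR-bla HEK 293T line was scored by ATP-based CellTiter-Glo luminescence, read in the wells already used for the beta-lactamase readout after 16 h compound treatment under 3 nM 1-alpha,25-dihydroxyvitamin D3 stimulation.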

[9] = qHTS assay to identify small molecule agonists of the NFkB signaling pathway (AID 1159509; active = well fitted curve in the direction sought with a large enough effect in the signal ratio in the repeat runs, not every such curve was filed as active; the % refers to the signal ratio; also: series mostly up to about 61 µM)
Procedure, shortened: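 NFkB-bla ME-180 cells carry a beta-lactamase reporter under an NF-kB response element. They were plated overnight, then exposed to compounds for 5 h at 37 C. Read-out is LiveBLAzer FRET after 1.5 hr at room temperature (405 nm excitation; 460/530 nm emission).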

[10] = qHTS assay to identify small molecule agonists of the NFkB signaling pathway - cell viability counter screen (AID 1159515; calls by dose curve; also: nearly all actives have a fitted effect of over 55% in size; also: potency is read from the fitted curve at half-maximal effect)
Procedure, shortened: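 NFkB-bla ME-180 cells, 2,000/well, plated overnight at 37 C; compound added for 5 hr at 37 C. Viability read in the same wells as the bla reporter, by CellTiter-Glo luminescence after 30 min at room temperature.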

[11] = qHTS assay to identify small molecule agonists of the endoplasmic reticulum stress response signaling pathway (AID 1159516; active = well fitted activation curve with a large enough effect in the signal ratio in the repeat runs, not every such curve was filed as active; the % refers to the signal ratio)
Procedure, shortened: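 CellSensor ESRE-bla HeLa cells, 1,500 per well, plated overnight, then exposed to compounds for 5 hr at 37 C. Beta-lactamase reporter read with LiveBLAzer B/G FRET substrate after 2 hr at room temperature, 405 nm excitation, 460 and 530 nm emission.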

[12] = qHTS assay to identify small molecule agonists of the endoplasmic reticulum stress response signaling pathway - cell viability counter screen (AID 1159517; calls by dose curve;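 also: HeLa cells carrying an ER stress response element beta-lactamase reporter; series mostly up to about 61 µM; nearly all actives have a fitted effect of over 50% in size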)
Procedure, shortened: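 HeLa cells carrying an ESRE-driven beta-lactamase reporter receive compound for 5 hr at 37 C. Cell viability is then gauged with CellTiter-Glo by luminescence, 30 min at room temperature.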

[13] = qHTS assay to identify small molecule antagonists of the retinoid-related orphan receptor gamma (ROR-gamma) signaling pathway - cell viability counter screen (AID 1159520); also: nearly all actives have a fitted effect of over 50% in size; also: potency is read from the fitted curve at half-maximal effect
Procedure, shortened: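 Cytotoxicity was read from cellular ATP (CellTiter-Glo luminescence) after 16 hr at 37 C with 1 uM doxycycline induction. The inducer was added 2 hr after compound transfer to Tet-on ROR gamma CHO cells.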

[14] = biological target: Nuclear receptor ROR-gamma (Homo sapiens) (UniProt P51449); assay: qHTS assay to identify small molecule antagonists of the retinoid-related orphan receptor gamma (ROR-gamma) signaling pathway (AID 1159521; also: nearly all actives have a fitted effect of over 50% in size; also: potency is read from the fitted curve at half-maximal effect)
Procedure, shortened: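 Readout: ONE-Glo luciferase luminescence, 30 min at room temperature. System: Tet-on RORγ CHO, RORE-LUC. Sequence: compound 2 h, doxycycline 1 uM final, 16 h at 37 C.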

[15] = qHTS assay to identify small molecule agonists of the AP-1 signaling pathway - cell viability counter screen (AID 1159525; calls by dose curve; also: nearly all actives have a fitted effect of over 55% in size)
Procedure, shortened: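 Luminescent ATP readout (Cell Titer Glo, 30 min RT), normalised to DMSO and tetra n-octyl ammonium bromide controls. Cells were ME-180 AP-1-bla in 0.5% dialyzed FBS Opti-MEM, with a 5 h, 37 °C compound exposure.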

[16] = qHTS assay to identify small molecule agonists of the AP-1 signaling pathway (AID 1159526; calls by dose curve)
[17] = qHTS assay to identify small molecule agonists of the peroxisome proliferator-activated receptor delta (PPARd) signaling pathway - cell viability counter screen (AID 743211); also: nearly all actives have a fitted effect of over 55% in size; also: potency is read from the fitted curve at half-maximal effect
Procedure, shortened: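 Multiplexed format: after the 2 h room-temperature LiveBLAzer B/G FRET step, CellTiter-Glo was added to the same wells. Luminescence after 30 min gave cell viability; compound exposure was 17 h at 37C.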

[18] = biological target: Bile acid receptor (Homo sapiens) (UniProt Q96RI1); assay: qHTS assay to identify small molecule antagonists of the farnesoid-X-receptor (FXR) signaling pathway (AID 743217; active = well fitted inhibition curve with a large enough effect in the signal ratio in the repeat runs, not every such curve was filed as active; the % refers to the signal ratio)
Procedure, shortened: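 FXR-UAS-bla HEK 293T cells (beta-lactamase reporter) given compound plus chenodeoxycholic acid (50 uM final), 16 h at 37C. LiveBLAzer B/G FRET substrate added for 2 h at room temperature; fluorescence read.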

[19] = biological target: Bile acid receptor (Homo sapiens) (UniProt Q96RI1); assay: qHTS assay to identify small molecule agonists of the farnesoid-X-receptor (FXR) signaling pathway (AID 743220; active = well fitted activation curve with a large enough effect in the signal ratio in the repeat runs, not every such curve was filed as active; the % refers to the signal ratio)
Procedure, shortened: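 Beta-lactamase reporter under UAS control in GeneBLAzer FXR HEK 293T cells (5000/well) measured with LiveBLAzer FRET substrate after 2 h at room temperature. Compound exposure lasted 16 h at 37C.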

[20] = qHTS assay to identify small molecule antagonists of the farnesoid-X-receptor (FXR) signaling pathway - cell viability counter screen (AID 743221; active = well fitted cell-killing curve with a large enough effect in the repeat runs, not every such curve was filed as active; also: nearly all actives have a fitted effect of over 50% in size; also: potency is read from the fitted curve at half-maximal effect)
Procedure, shortened: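 CellTiter-Glo, 30 min RT, luminescence; same wells as the LiveBLAzer FRET read. Cells: FXR-UAS-bla HEK 293T. Treatment: compound with chenodeoxycholic acid 50 uM final, 16 h at 37 C.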

Chain of Peroxisome proliferator-activated receptor delta (Homo sapiens) (Q03181 whole entry, looked up): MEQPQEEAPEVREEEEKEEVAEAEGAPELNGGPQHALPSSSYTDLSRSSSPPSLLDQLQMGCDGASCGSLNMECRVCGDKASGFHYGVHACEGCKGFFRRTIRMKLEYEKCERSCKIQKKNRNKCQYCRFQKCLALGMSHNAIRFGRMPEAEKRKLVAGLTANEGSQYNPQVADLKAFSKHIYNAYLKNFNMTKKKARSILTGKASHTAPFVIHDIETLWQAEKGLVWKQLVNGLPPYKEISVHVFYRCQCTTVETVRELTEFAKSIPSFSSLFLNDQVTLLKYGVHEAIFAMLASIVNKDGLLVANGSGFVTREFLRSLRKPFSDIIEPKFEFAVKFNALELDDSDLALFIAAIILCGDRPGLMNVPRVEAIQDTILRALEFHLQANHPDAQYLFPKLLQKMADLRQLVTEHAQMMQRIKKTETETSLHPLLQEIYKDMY
Chain of Vitamin D3 receptor (Homo sapiens) (P11473 whole entry, looked up): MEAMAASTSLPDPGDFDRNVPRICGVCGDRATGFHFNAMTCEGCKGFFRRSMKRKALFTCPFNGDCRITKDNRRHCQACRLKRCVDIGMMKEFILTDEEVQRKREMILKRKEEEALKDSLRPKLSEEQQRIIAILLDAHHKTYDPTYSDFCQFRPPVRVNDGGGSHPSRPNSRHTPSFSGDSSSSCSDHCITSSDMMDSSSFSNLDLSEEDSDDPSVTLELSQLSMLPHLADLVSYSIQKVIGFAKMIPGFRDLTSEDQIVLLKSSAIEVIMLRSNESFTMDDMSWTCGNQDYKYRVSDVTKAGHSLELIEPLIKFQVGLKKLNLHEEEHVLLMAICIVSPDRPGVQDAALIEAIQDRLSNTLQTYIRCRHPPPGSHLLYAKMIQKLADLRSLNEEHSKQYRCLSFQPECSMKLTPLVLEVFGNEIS
Chain of Bile acid receptor (Homo sapiens) (Q96RI1 whole entry, looked up): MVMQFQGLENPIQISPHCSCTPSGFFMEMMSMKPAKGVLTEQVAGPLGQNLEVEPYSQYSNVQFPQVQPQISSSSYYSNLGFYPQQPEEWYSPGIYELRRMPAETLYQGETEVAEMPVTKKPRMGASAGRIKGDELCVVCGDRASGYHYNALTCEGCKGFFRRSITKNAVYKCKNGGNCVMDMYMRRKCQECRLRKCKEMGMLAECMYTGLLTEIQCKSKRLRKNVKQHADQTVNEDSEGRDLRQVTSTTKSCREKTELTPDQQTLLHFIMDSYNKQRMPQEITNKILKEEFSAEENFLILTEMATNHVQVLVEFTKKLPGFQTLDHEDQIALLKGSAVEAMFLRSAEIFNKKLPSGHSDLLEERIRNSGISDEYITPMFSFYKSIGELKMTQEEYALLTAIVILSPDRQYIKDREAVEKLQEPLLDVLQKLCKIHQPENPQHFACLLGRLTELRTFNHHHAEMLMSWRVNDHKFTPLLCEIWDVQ

SMILES | outcome [1] | Potency [2] | Potency [3] | Potency [4] | outcome [5] | outcome [6] | Potency [7] | Potency [8] | outcome [9] | Potency [10] | Potency [11] | Potency [12] | Potency [13] | Potency [14] | Potency [15] | outcome [16] | Potency [17] | Potency [18] | outcome [19] | Potency [20]
CCCC(=O)O | inactive | inactive | inactive | inactive | inactive | inactive | inactive | inactive | inactive | inactive | inactive | inactive | inactive | inactive | inactive | inactive |  |  |  | 
CC(C)Oc1ccc2c(=O)c(-c3ccccc3)coc2c1 | inactive | inactive | inactive | inactive | inactive | inactive | inactive | inactive | inactive | inactive | inactive | inactive | inactive | inactive |  | inactive | inactive | inactive | inactive | 
CC(C(=O)O)c1cccc(C(=O)c2ccccc2)c1 (stereo not given) | inactive | inactive | inactive | inactive |  |  | inactive | inactive | inactive | inactive | inactive | inactive | inactive | inactive | inactive | inactive |  |  |  | inactive
Cc1c(OCC(F)(F)F)ccnc1CS(=O)c1nc2ccccc2[nH]1 (stereo not given) | inactive | inactive | inactive | inactive |  |  | inactive | inactive | inactive | inactive | inactive | inactive | inactive | inactive | inactive | inactive | inactive | inactive | inactive | inactive
O=C(Nc1ccc(Cl)cc1)Nc1ccc(Cl)c(Cl)c1 | inactive | 19.4 µM (active) | 19.4 µM (active) | inactive and 2.66 µM (active) |  |  | 19.4 µM (active) and 11 µM (active) | inactive | inactive | inactive | inactive | inactive | 17.1 µM (active) | 17.2 µM (active) | inactive |  |  |  | inactive | 
c1ccc2c(c1)Oc1ccccc1S2 | inactive | inactive | inactive | inactive | inactive | inactive | inactive | inactive | inactive | inactive | inactive | inactive | inactive | inactive | inactive |  |  |  |  | inactive
O=S(=O)(O)c1ccc(O)cc1 | inactive | inactive | inactive | inactive | inactive | inactive | inactive | inactive | inactive | inactive | inactive | inactive | inactive | inactive | inactive | inactive | inactive |  |  | inactive
Cc1[nH]c(=O)c(C#N)cc1-c1ccncc1 | inactive | inactive | inactive | inactive |  |  | inactive | inactive | inactive | inactive | inactive | inactive | inactive | inactive | inactive | inactive |  |  |  | inactive
C[C@]12CCC(=O)C=C1CC[C@@H]1[C@@H]2C(=O)C[C@@]2(C)[C@H]1CC[C@]2(O)C(=O)CO | inactive | 49 µM (active) and inactive |  | inactive |  |  | 24.5 µM (active) and inactive | inactive | inactive | inactive | inactive | inactive | inactive | inactive | inactive | inactive | inactive |  |  | inactive
Cc1c(C(N)=O)cc([N+](=O)[O-])cc1[N+](=O)[O-] | inactive | inactive | inactive | inactive | inactive | inactive | inactive | inactive | inactive | inactive | inactive | inactive | inactive | inactive | inactive | inactive |  |  |  | inactive
CN(C)CCC=C1c2ccccc2CCc2ccccc21 | inactive | 24.5 µM (active) | inactive | 49 µM (active) and 19.5 µM (active) | inactive | inactive | 49 µM (active) and 21.9 µM (active) | 21.9 µM (active) and 49 µM (active) and inactive | inactive | inactive | inactive | inactive | inactive | 30.6 µM (active) and inactive | inactive |  | 43.7 µM (active) and 38.9 µM (active) and 29.8 µM (active) | inactive | inactive | 
C[Si](C)(C)O[Si](C)(C)C | inactive | inactive | inactive | inactive | inactive | inactive | inactive | inactive | inactive | inactive | inactive | inactive | inactive | inactive | inactive | inactive | inactive | inactive | inactive | 
O=c1oc(=O)c2cc3c(=O)oc(=O)c3cc12 | inactive | inactive | inactive |  | inactive | inactive | inactive | inactive | inactive | inactive | inactive | inactive | inactive | inactive | inactive | inactive |  |  |  | inactive
O=C(c1ccc(OCCN2CCCCC2)cc1)c1c(-c2ccc(O)cc2)sc2cc(O)ccc12 |  | 24.6 µM (active) and 8.71 µM (active) and 26.6 µM (active) |  | 49 µM (active) and 12.3 µM (active) and 23.7 µM (active) |  |  | 55 µM (active) and 21.9 µM (active) and 33.5 µM (active) | 17.4 µM (active) | inactive | 55 µM (active) and 54.9 µM (active) and inactive | inactive | inactive | 61.2 µM (active) and inactive | 13.7 µM (active) and 19.3 µM (active) | inactive | inactive | 38.9 µM (active) and 12.3 µM (active) and 26.6 µM (active) |  |  | 55 µM (active)
OC(CCl)CCl | inactive | inactive | inactive | inactive | inactive | inactive | inactive | inactive | inactive | inactive | inactive | inactive | inactive | inactive |  | inactive |  |  |  | inactive
